Results filed as inconclusive are left out. Active and inactive are the calls of the source. The calls were made as follows: active = hit-call score of the fitted dose curve at least 0.9, where 1 is the maximum; inconclusive = response in the unintended direction; inactive = score below 0.9.

By AC50 is commonly meant the concentration at which the activity in the assay is half-maximal.

Chain of bovine Dopamine Receptor (DR), Non-selective Binding, DRD1 (gene 281125) (Q95136 whole entry, looked up): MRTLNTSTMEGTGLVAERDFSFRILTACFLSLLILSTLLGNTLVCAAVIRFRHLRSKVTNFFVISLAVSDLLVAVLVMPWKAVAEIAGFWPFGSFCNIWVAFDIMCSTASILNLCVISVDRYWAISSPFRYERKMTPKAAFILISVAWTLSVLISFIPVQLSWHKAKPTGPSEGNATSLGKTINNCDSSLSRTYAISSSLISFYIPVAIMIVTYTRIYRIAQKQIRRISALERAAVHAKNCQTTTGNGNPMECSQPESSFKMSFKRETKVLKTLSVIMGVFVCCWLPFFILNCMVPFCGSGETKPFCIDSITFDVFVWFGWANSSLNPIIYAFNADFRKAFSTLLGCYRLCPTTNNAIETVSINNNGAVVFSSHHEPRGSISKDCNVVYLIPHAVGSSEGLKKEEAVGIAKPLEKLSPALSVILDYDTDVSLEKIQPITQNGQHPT
Chain of rat Monoamine Oxidase, MAO-B, Peripheral (MAOBP), Maob (gene 25750) (P19643 whole entry, looked up): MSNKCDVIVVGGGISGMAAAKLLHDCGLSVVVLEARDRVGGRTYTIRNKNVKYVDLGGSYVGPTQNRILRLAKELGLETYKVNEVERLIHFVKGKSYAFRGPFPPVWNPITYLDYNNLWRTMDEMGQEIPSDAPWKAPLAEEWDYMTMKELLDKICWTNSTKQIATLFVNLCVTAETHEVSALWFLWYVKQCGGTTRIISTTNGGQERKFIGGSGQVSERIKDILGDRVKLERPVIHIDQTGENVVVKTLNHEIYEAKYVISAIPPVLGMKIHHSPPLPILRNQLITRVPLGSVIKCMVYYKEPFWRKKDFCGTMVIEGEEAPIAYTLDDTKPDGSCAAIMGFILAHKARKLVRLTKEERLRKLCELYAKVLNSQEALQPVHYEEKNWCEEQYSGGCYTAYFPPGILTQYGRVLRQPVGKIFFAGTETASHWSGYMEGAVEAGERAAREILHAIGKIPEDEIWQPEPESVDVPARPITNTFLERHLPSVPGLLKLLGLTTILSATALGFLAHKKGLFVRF
Chain of human Serotonin, 5-Hydroxytryptamine Receptor 7 (5HT7), HTR7 (gene 3363) (P34969 whole entry, looked up): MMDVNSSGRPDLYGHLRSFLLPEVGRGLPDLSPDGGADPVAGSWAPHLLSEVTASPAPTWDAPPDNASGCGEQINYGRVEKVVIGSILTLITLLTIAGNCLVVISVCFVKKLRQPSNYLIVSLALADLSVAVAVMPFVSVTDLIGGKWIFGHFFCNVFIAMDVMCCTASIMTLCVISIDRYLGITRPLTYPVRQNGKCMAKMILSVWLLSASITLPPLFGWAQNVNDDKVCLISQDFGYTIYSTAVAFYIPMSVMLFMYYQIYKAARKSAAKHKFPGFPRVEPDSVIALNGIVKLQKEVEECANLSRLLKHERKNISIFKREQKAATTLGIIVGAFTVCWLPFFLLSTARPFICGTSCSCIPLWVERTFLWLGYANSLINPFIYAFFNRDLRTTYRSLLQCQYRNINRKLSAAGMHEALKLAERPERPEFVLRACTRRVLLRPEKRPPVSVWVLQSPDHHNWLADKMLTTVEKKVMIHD
Chain of human Adenosine A1 Receptor (AdoRA1), ADORA1 (gene 134) (P30542 whole entry, looked up): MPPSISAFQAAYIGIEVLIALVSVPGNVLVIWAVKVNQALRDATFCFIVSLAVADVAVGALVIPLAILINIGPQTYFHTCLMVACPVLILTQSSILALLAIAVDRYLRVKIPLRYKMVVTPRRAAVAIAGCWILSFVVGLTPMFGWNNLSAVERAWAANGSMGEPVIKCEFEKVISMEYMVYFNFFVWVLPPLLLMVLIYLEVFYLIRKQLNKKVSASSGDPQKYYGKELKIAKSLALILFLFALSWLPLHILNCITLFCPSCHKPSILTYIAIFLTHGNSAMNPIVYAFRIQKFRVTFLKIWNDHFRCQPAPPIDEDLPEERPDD
Chain of Beta-2 adrenergic receptor (Homo sapiens) (P07550 whole entry, looked up): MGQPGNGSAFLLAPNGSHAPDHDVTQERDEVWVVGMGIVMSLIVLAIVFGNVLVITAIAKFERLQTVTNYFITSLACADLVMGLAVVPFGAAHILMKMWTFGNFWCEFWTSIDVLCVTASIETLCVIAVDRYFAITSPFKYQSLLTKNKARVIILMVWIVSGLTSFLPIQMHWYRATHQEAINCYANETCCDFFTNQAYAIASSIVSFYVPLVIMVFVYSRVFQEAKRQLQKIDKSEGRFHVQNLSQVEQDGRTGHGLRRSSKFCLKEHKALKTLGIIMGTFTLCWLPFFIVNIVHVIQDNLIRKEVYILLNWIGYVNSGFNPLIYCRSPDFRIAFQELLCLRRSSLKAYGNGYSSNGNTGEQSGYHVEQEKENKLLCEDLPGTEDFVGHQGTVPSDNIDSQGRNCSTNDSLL

One experiment deals with bovine Dopamine Receptor (DR), Non-selective Binding, DRD1 (gene 281125) (UniProt Q95136). The experiment can be described thus: NVS_GPCR_bDR_NonSelective: NovaScreen (NVS) G Protein-Coupled Receptor Assay for bovine Dopamine Receptor (DR), Non-selective Binding (AID 2283241). How it is done:
NVS_GPCR_bDR_NonSelective is a biochemical, single-readout assay that uses extracted gene-proteins from Bovine striatal membranes in a tissue-based cell-free assay. Measurements were taken 1 hour after chemical dosing in a 48-well plate.NVS_GPCR_bDR_NonSelective is one of one assay component(s) measured or calculated from the NVS_GPCR_bDR_NonSelective assay. It is designed to make measurements of radioligand binding, a form of binding reporter, as detected with scintillation counting signals by Filter-based radiodetection technology.Data from the assay component NVS_GPCR_bDR_NonSelective was analyzed into 1 assay endpoint. This assay endpoint, NVS_GPCR_bDR_NonSelective, was analyzed in the positive analysis fitting direction relative to DMSO as the negative control and baseline of activity. Using a type of binding reporter, loss-of-signal activity can be used to understand changes in the binding as they relate to the gene DRD1. Furthermore, this assay endpoint can be referred to as a primary readout, because the performed assay has only produced 1 assay endpoint. To generalize the intended target to other relatable targets, this assay endpoint is annotated to the gpcr intended target family, where the subfamily is rhodopsin-like receptor.
Binding assays used specific radioligands (tritiated, iodinated) with non-radioactive competitive displacement ligands in agonist or antagonist protocols (as indicated) and various reference compounds and inhibitors to titrate specific binding to receptors and transporters. Most enzyme assays (CYPs, kinases, phosphatases, proteases, HDACs) used recombinant protein and specific substrates (fluorescence mostly, some colorimetric and radioactive) and inhibitors, followed by a biochemical separation of substrate and product. All assays for the biochemical HTS were initially run in duplicate at a single concentration (10 uM for CYP450 assays and 25 uM for all others). […] Each assay was run with positive and negative controls, and concurrent controls on every plate. […]
Consider `CC(C)NC(=O)N1CC(=O)N(c2cc(Cl)cc(Cl)c2)C1=O`, for which the outcome was inactive.
For the compound `CC(C)=CC1C(C(=O)OCc2coc(Cc3ccccc3)c2)C1(C)C` (centres undefined), the compound was classed as inactive.
Same read-out and setting: for `CCCN(CC)CC1COC2(CCC(C(C)(C)C)CC2)O1` (centres undefined) the value was “inactive”.

Another experiment has as its target rat Monoamine Oxidase, MAO-B, Peripheral (MAOBP), Maob (gene 25750) (UniProt P19643). The experiment in a line: NVS_ENZ_rMAOBP: NovaScreen (NVS) Enzymatic Assay for rat Monoamine Oxidase, MAO-B, Peripheral (MAOBP) (AID 2283242).
For the compound `COc1ccc(-c2ccccc2)cc1NNC(=O)OC(C)C`, the half-maximal activity concentration (AC50) is 0.139 µM (active).
In the case of `COP(=S)(OC)SCn1nnc2ccccc2c1=O`, the compound was called inactive.
Take `O=C(Nc1ccccc1-c1ccc(Cl)cc1)c1cccnc1Cl`: the compound was called inactive.
On to `CNC(=O)Oc1cccc2ccccc12`, for which the AC50 is 25 µM (active).
As to `CN=C=S`, the compound was classed as inactive.
As to `CC(C)N1C(=O)N(c2ccccc2)CSC1=NC(C)(C)C`, the call was inactive.
Consider `CCCN(CC)CC1COC2(CCC(C(C)(C)C)CC2)O1` (centres undefined), for which the outcome was inactive.

The subject of another experiment is rat Monoamine Oxidase, MAO-A, Central (MAOAC), gene 29253. The experiment in a line: NVS_ENZ_rMAOAC: NovaScreen (NVS) Enzymatic Assay for rat Monoamine Oxidase, MAO-A, Central (MAOAC) (AID 2283243).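 Also: potency refers to inhibition seen as signal drop below DMSO baseline.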 Summed up:
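Enzyme from rat brain, cell-free radiodetection format. Counts taken at 1.5 h; activity fitted against DMSO baseline, loss of signal marking inhibition. Confirmatory concentration series followed the 25 uM duplicate screen.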
With `COc1ccc(-c2ccccc2)cc1NNC(=O)OC(C)C`, the AC50 is 0.599 µM (active).
As for `Cc1nc(N(C)C)nc(OC(=O)N(C)C)c1C`, the AC50 is 12.8 µM (active).
For the compound `Nc1c(Cl)c(F)nc(OCC(=O)O)c1Cl`, the AC50 was 46.8 µM (active).
Still for that read-out and setting: in the case of `CNC(=O)Oc1cccc2ccccc12` it was 13.8 µM (active).
In the case of `N#Cc1c(Cl)cccc1Cl`, the outcome was inactive.
Take `Cc1ccc(N=CN(C)C=Nc2ccc(C)cc2C)c(C)c1`: the AC50 is 1.66 µM (active).
`N#Cc1c[nH]cc1-c1cccc2c1OC(F)(F)O2`: the compound was classed as inactive.
For the compound `COP(=S)(OC)Oc1ccc([N+](=O)[O-])c(C)c1`, the compound was classed as inactive.
Still for that read-out and setting: for `Cc1cc(C)nc(Nc2ccccc2)n1` the value was “inactive”.

The target in the next experiment is human Adenosine A1 Receptor (AdoRA1), ADORA1 (gene 134) (UniProt P30542). The experiment can be described thus: NVS_GPCR_hAdoRA1: NovaScreen (NVS) G Protein-Coupled Receptor Assay for human Adenosine A1 Receptor (AdoRA1) (AID 2283254). Summed up:
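Radioligand competition binding on human cortical membranes, 1 h after compound addition; bound radioactivity read by filtration and scintillation counting. Loss of signal versus DMSO baseline scored as displacement; primary screen duplicate at 25 uM, actives retested in concentration series.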
On to `COP(=S)(OC)SCn1nnc2ccccc2c1=O`, for which the AC50 was 9.98 µM (active).
The same measure, in the same setting: for `CCOP(=S)(OCC)Oc1nc(Cl)n(C(C)C)n1` the value was 8.95 µM (active).
On the same count and under the same terms, for `CCC(C)n1c(=O)[nH]c(C)c(Br)c1=O` (centres undefined) the value was 15.2 µM (active).

The next experiment addresses human Serotonin, 5-Hydroxytryptamine Receptor 7 (5HT7), HTR7 (gene 3363) (UniProt P34969). The experiment can be described thus: NVS_GPCR_h5HT7: NovaScreen (NVS) G Protein-Coupled Receptor Assay for human Serotonin, 5-Hydroxytryptamine Receptor 7 (5HT7) (AID 2283255).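 Also: hits reduce specific radioligand binding relative to DMSO.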 A digest of the protocol: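 Filter-bound radioactivity counted after 1 h, with loss of specific radioligand binding fitted against DMSO. Membrane protein came from CHO cells expressing human 5HT7. Chemicals were tested first at 25 uM in duplicate, then in concentration series if active.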
On to `Cc1ccc(N=CN(C)C=Nc2ccc(C)cc2C)c(C)c1`, for which the half-maximal activity concentration (AC50) was 0.574 µM (active).
`CCC(C)n1c(=O)[nH]c(C)c(Br)c1=O` (centres undefined): the AC50 is 14 µM (active).
As to `CC(C)=CC1C(C(=O)OCc2coc(Cc3ccccc3)c2)C1(C)C` (centres undefined), the compound was called inactive.
Regarding `CCCN(CC)CC1COC2(CCC(C(C)(C)C)CC2)O1` (centres undefined), the concentration at half-maximal activity (AC50) was 8 µM (active).

The next experiment concerns the target Beta-2 adrenergic receptor (Homo sapiens) (UniProt P07550). The experiment in a line: NVS_GPCR_hAdrb2: NovaScreen (NVS) G Protein-Coupled Receptor Assay for human Adrenergic, Beta 2 Receptor (Adrb2) (AID 2283261). A digest of the protocol:
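Compounds screened in duplicate at 25 uM, then actives in concentration series. Human beta-2 receptor from CHO material, cell-free; radioligand displacement after 1 h measured by filtration and scintillation against DMSO baseline.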
Turning to `COP(=S)(OC)SCn1nnc2ccccc2c1=O`, the compound was classed as inactive.
With `CN=C=S`, the compound was classed as inactive.
Take `N#Cc1c[nH]cc1-c1cccc2c1OC(F)(F)O2`: the compound was classed as inactive.

The values are drawn from PubChem BioAssay (EPA / NIEHS).
